In publication PMC7819943, “Rice protein-binding microarrays: a tool to detect cis-acting elements near promoter regions in rice”:
In all, about 68,000 sequences were measured (“fluorescence intensity (a.u.)”: median about 9,100, highest 2% from about 16,000 on). The entries come from a sample that favours the highest values as a whole.

What follows are sequences tested against OsWRKY34 (Oryza sativa, UniProt Q0JBA9 1-250) (assay: protein-binding microarray (RPBM); PBS, 2% BSA, 51.3 ng/ul salmon testes DNA, 50 uM zinc acetate, 200 nM TF, 25 C, 1 h; high values mean tight binding). Conditions: protein: recombinant; tags: N-terminal polyhistidine and DsRed monomer fusion (pET32a); label: CyDye5-dUTP incorporated in the synthesized complementary strand; 3' TTTTT single-stranded linker to array surface; dsDNA, one strand shown.
OsWRKY34, sequence (Q0JBA9 entry or part of it): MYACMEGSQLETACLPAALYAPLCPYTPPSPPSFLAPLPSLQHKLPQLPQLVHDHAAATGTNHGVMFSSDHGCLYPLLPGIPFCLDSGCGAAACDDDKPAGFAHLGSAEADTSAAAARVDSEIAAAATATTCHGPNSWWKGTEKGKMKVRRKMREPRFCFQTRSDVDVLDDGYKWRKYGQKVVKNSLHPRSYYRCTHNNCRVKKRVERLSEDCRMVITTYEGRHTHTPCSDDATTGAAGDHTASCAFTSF
Method in brief: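 Binding signal is reported as fluorescence intensity per feature (arbitrary units) from an Axon 4000B scanner. Incubation used 200 nM of each Ni–NTA-purified, N-terminally polyhistidine- and DsRed-fused transcription factor from E. coli BL21-CodonPlus on a double-stranded custom Agilent array for 1 h at 25 °C, with 50 µM zinc acetate in the buffer, followed by washing.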
“ATTTTACTCTTTTGACTATATTGGTTCGGTTGAAGTTTTACGGAGTCACCTAGTGCAG” was tested, and the binding signal was 23100 fluorescence intensity (a.u.).
For “GGTCTTGCTAGTTGGCCATGTGAGAGTGAGACCGGGTCTCCGGAGTCACCTAGTGCAG”, the binding signal was 50700 fluorescence intensity (a.u.).
For “CGAGGTTCTTTGCTTCATACTTTTTTTTGGTGTTCTACTTCGGAGTCACCTAGTGCAG”, the binding signal was 11200 fluorescence intensity (a.u.).
With “AGCCTTCCGGTGAACTCCGGCGACGGGCGGGTGTGGGGATCGGAGTCACCTAGTGCAG” the binding signal was 11000 fluorescence intensity (a.u.).
With “ACCGACCTACTTAATTGCCTCCTGCCAAAATGACCCTTTACGGAGTCACCTAGTGCAG” the binding signal was 9140 fluorescence intensity (a.u.).
“TTATACCACCGGATGCTGACACCATTCATCCGCTCTTCCTCGGAGTCACCTAGTGCAG” was tested, and the binding signal was 10700 fluorescence intensity (a.u.).
With “TCGGCTTGGTGGGGCTGGAGAACGTCTTTTCTCAATTGTGCGGAGTCACCTAGTGCAG” the binding signal was 22000 fluorescence intensity (a.u.).
For “ATGACATACTAATAGATGATACTATTGACTTTTTTTCTATCGGAGTCACCTAGTGCAG”, the binding signal was 9980 fluorescence intensity (a.u.).
For “GGTTTGGTTTTGTTTAGTGGGTTAGAAGCCAATGAGAGCACGGAGTCACCTAGTGCAG”, the binding signal was 10300 fluorescence intensity (a.u.).
“TGAGTCTTCACAATCCCATGTCACATGATCATGTGATCTTCGGAGTCACCTAGTGCAG” was tested, and the binding signal was 9860 fluorescence intensity (a.u.).
For “CGTGAGGAATGGGATTTTTATTTTGCTGGTTACTGTTTGACGGAGTCACCTAGTGCAG”, the binding signal was 10000 fluorescence intensity (a.u.).
In the case of “TTTTTTGAGCCGTATTTTTGCTCTCTTGTTACGTTTTTTTCGGAGTCACCTAGTGCAG”, the binding signal is reported as 17100 fluorescence intensity (a.u.).
With “TTTTCAGCGTGTGCATCACATGGTCCGTATCTTTAATACTCGGAGTCACCTAGTGCAG” the binding signal was 8520 fluorescence intensity (a.u.).
With “GACAATTACTTAGTCCTCACCTACCGTCGACCTCACACGTCGGAGTCACCTAGTGCAG” the binding signal was 10200 fluorescence intensity (a.u.).
“TTTAGTACGTGTTTGACCATTCGTCTTATTAAAAAAATTTCGGAGTCACCTAGTGCAG” was tested, and the binding signal was 9130 fluorescence intensity (a.u.).
For “GATTAGAATCCGGGTGGGCTGTTTCCACCACAAGAAACTACGGAGTCACCTAGTGCAG”, the binding signal was 8990 fluorescence intensity (a.u.).
“CTAGAAGGTGACTTTTCCAACTCAACTCTCGTTTTTTCACCGGAGTCACCTAGTGCAG” was tested, and the binding signal was 11500 fluorescence intensity (a.u.).
With “CGAGCTGCTGATGGCCCCTATGCCACATCTACTATGCATGCGGAGTCACCTAGTGCAG” the binding signal was 17100 fluorescence intensity (a.u.).
In the case of “TCTCGGCTCGCAATGCTTTTTGGAGTTTTGTTTCTCTCCCCGGAGTCACCTAGTGCAG”, the binding signal is reported as 10200 fluorescence intensity (a.u.).
“AATCTCGTTCCTTGCTGTTGTGACTAGTATCGTTGCCTACCGGAGTCACCTAGTGCAG” was tested, and the binding signal was 10500 fluorescence intensity (a.u.).
For “TATATCACATTTAATTATTTTTCCCATGTTCTTGTTTTAACGGAGTCACCTAGTGCAG”, the binding signal was 9480 fluorescence intensity (a.u.).
“GTAGTTTTTTTCCTAGTTTCAGTTTTTGTTTTGCTTTTTTCGGAGTCACCTAGTGCAG” was tested, and the binding signal was 11200 fluorescence intensity (a.u.).
For “TCTGCATGATTCCTTGGTTTCTTTTTTTACACATTTACTTCGGAGTCACCTAGTGCAG”, the binding signal was 10500 fluorescence intensity (a.u.).
With “TGGATTTATTTATTCTTGTTCTTTTTCTCGAAAATTTCCACGGAGTCACCTAGTGCAG” the binding signal was 8640 fluorescence intensity (a.u.).
In the case of “TTCTTGGTTTTGAGTTCTCTTCTCGGTTTTCTCTTTAGCGCGGAGTCACCTAGTGCAG”, the binding signal is reported as 9000 fluorescence intensity (a.u.).
“TTTTCCTTAGTCAAAGTTATATATGTTTGACTAAATTTATCGGAGTCACCTAGTGCAG” was tested, and the binding signal was 18000 fluorescence intensity (a.u.).
In the case of “GATTTTTTTTTTCTCGTCTCCTCGTTTTTGCTTGCCTTTCCGGAGTCACCTAGTGCAG”, the binding signal is reported as 19200 fluorescence intensity (a.u.).
“TTGCTTTTGTGTTCGGTTTTTCTATTTTTTCTATTTTCTTCGGAGTCACCTAGTGCAG” was tested, and the binding signal was 13700 fluorescence intensity (a.u.).
In the case of “CCCCATTTTCTTTGTTTCTACTTCTCTTTCCCTTTCTTGTCGGAGTCACCTAGTGCAG”, the binding signal is reported as 10700 fluorescence intensity (a.u.).
With “ATCCCAATCCATGATCCAGCCATTCATCATCTGCATATATCGGAGTCACCTAGTGCAG” the binding signal was 9790 fluorescence intensity (a.u.).
With “CAGAGCTCTTCCTGCTGTACCTACCAAGCTCTTACTTTGACGGAGTCACCTAGTGCAG” the binding signal was 8060 fluorescence intensity (a.u.).
In the case of “ATTTGGTTTTATATGTTTGTGGAGTGATATATTTCGTATTCGGAGTCACCTAGTGCAG”, the binding signal is reported as 8350 fluorescence intensity (a.u.).
“GGTTAGGTGGCATTTGAATTTAAAACGTATATGTGGACTCCGGAGTCACCTAGTGCAG” was tested, and the binding signal was 13900 fluorescence intensity (a.u.).
“ATCTTTTTGTTGTCTTTGAATTCAGTCTGTTTTTCTCATTCGGAGTCACCTAGTGCAG” was tested, and the binding signal was 17900 fluorescence intensity (a.u.).
For “GACTTACTTTATTGTCTACAGTACTTTAAGCACAACTTTTCGGAGTCACCTAGTGCAG”, the binding signal was 8360 fluorescence intensity (a.u.).
In the case of “GCTCCGTGGCACTATTTTTTTTTTACCGCGAATCCTCCAACGGAGTCACCTAGTGCAG”, the binding signal is reported as 9550 fluorescence intensity (a.u.).
For “TAGCTTTGGCACCTTGCGCGCGCGTACACAGCCGCTTAAGCGGAGTCACCTAGTGCAG”, the binding signal was 8550 fluorescence intensity (a.u.).
“AACATCTGCCTGCTCACTAAAATGATCTACCGGCTTTTTTCGGAGTCACCTAGTGCAG” was tested, and the binding signal was 8620 fluorescence intensity (a.u.).
“TGCAGATTTGGTTTTTCTTTTTTTTCGCACGTTCTCTTTCCGGAGTCACCTAGTGCAG” was tested, and the binding signal was 15700 fluorescence intensity (a.u.).
In the case of “GGTTGGCAGCGGCGGCGGAGGTGGGGAGAGGCGGGTGGTTCGGAGTCACCTAGTGCAG”, the binding signal is reported as 13600 fluorescence intensity (a.u.).
In the case of “GTATGTGGGTGGTGGTATTTTTTTTATCCTGGTTACGACCCGGAGTCACCTAGTGCAG”, the binding signal is reported as 19700 fluorescence intensity (a.u.).
For “CGCTCCGCGATTCGTGTTGGTTCTTTTTTTTGTTTCTTGGCGGAGTCACCTAGTGCAG”, the binding signal was 8470 fluorescence intensity (a.u.).
“GGTGGTGTTGTTGGTGGTGCAGTTCTTGGAGTCACATGGTCGGAGTCACCTAGTGCAG” was tested, and the binding signal was 10300 fluorescence intensity (a.u.).
For “TTAACTTTTACTCTAATTTATTCTCCTGTACCTTTTTATACGGAGTCACCTAGTGCAG”, the binding signal was 8250 fluorescence intensity (a.u.).
For “GCGGTGATGACAGACGGGAGAGGGAGGGTTTTTTTTGTTACGGAGTCACCTAGTGCAG”, the binding signal was 18200 fluorescence intensity (a.u.).
With “GTAGGGGTGGTGGATTTTTTTTTATTTGCTGAGATGATTTCGGAGTCACCTAGTGCAG” the binding signal was 20600 fluorescence intensity (a.u.).
For “GTCACCATCAAAATAGCTTCATATCTTCCCTGGAAATTTTCGGAGTCACCTAGTGCAG”, the binding signal was 8160 fluorescence intensity (a.u.).
